Inconclusive results are not listed. Activity calls are given as the source filed them. Unless noted, calls come from the whole dose curve; as a rule, active = well fitted curve in the direction sought with a large enough effect in the repeat runs; inconclusive = weak or mixed curves; inactive = flat fitted curve, though single readings scatter.
Columns and labels:
[1] = qHTS assay to test for compound auto fluorescence at 535 nm (green) in HEK293 cells (AID 720680)
[2] = qHTS assay to test for compound auto fluorescence at 460 nm (blue) in HEK293 cell free culture (AID 720681)
In short: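 Compounds were added to cell-free DMEM with 10% FBS and fluorescence read directly. The blue channel used 405 nm excitation and 460 nm emission, with triamterene as the reference fluorophore.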

[3] = qHTS assay to test for compound auto fluorescence at 535 nm (green) in HEK293 cell free culture (AID 720682)
In short: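 Read-out: 485/535 nm fluorescence intensity, calibrated against fluorescein. Medium only (DMEM + 10% FBS, no cells); test compound or DMSO vehicle added by pintool before plate reading.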

[4] = qHTS assay to test for compound auto fluorescence at 590 nm (red) in HEK293 cell free culture (AID 720683)
In short: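 Cell-free wells of DMEM with 10% FBS received compound, and intrinsic fluorescence was read at excitation/emission 540/590 nm. Values expressed as equivalence to Rose Bengal sodium.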

[5] = qHTS assay to test for compound auto fluorescence at 590 nm (red) in HepG2 cell free culture (AID 720684)
In short: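 Compound was pinned into wells holding MEM with 10% FBS and no cells, and red fluorescence was read at Ex/Em 540/590 nm. Signal is expressed as auto fluorescence equivalency relative to Rose Bengal sodium.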

[6] = qHTS assay to test for compound auto fluorescence at 460 nm (blue) in HepG2 cell free culture (AID 720685)
In short: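 Compound (23 nL) or DMSO pinned into cell-free MEM with 10% FBS; blue fluorescence read at 405/460 nm excitation/emission, expressed as auto-fluorescence equivalency to triamterene.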

[7] = qHTS assay to test for compound auto fluorescence at 535 nm (green) in HepG2 cell free culture (AID 720686)
[8] = qHTS assay to test for compound auto fluorescence at 460 nm (blue) in HepG2 cells (AID 720687)
In short: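 HepG2 cells in MEM with 10% FBS, attached overnight at 37 C, were exposed to compound or DMSO for 1 hr at 37 C, 5% CO2. Blue fluorescence was read at 405/460 nm, with triamterene as reference fluorophore.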

[9] = molecular target: Glucocorticoid receptor (Homo sapiens) (UniProt P04150); assay: qHTS assay to identify small molecule agonists of the glucocorticoid receptor (GR) signaling pathway (AID 720691; active = well fitted activation curve with a large enough effect in the signal ratio in the repeat runs, not every such curve was filed as active; the % refers to the signal ratio); conditions: GR-bla HeLa, beta-lactamase reporter ratio, 18 h; activation: at 62.4 µM (top of the series)
In short: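 Agonist mode in a HeLa line carrying a GRE-controlled beta-lactamase reporter. Compounds act for 18 h at 37 C before a 2 h room-temperature FRET substrate step and fluorescence reading.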

[10] = molecular target: Glucocorticoid receptor (Homo sapiens) (UniProt P04150); assay: qHTS assay to identify small molecule antagonists of the glucocorticoid receptor (GR) signaling pathway (AID 720692; active = well fitted inhibition curve with a large enough effect in the signal ratio in the repeat runs, not every such curve was filed as active; the % refers to the signal ratio)
In short: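 Cells plated, rested 4 h at 37 C/5% CO2; compounds in DMSO pin-transferred; dexamethasone added to 5 nM final; 18 h at 37 C; B/G FRET substrate added, 2 h room temperature; fluorescence measured.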
% is set by controls: 0 for no effect and ±100 for the full control effect.

Chain of Glucocorticoid receptor (Homo sapiens) (P04150 whole entry, looked up): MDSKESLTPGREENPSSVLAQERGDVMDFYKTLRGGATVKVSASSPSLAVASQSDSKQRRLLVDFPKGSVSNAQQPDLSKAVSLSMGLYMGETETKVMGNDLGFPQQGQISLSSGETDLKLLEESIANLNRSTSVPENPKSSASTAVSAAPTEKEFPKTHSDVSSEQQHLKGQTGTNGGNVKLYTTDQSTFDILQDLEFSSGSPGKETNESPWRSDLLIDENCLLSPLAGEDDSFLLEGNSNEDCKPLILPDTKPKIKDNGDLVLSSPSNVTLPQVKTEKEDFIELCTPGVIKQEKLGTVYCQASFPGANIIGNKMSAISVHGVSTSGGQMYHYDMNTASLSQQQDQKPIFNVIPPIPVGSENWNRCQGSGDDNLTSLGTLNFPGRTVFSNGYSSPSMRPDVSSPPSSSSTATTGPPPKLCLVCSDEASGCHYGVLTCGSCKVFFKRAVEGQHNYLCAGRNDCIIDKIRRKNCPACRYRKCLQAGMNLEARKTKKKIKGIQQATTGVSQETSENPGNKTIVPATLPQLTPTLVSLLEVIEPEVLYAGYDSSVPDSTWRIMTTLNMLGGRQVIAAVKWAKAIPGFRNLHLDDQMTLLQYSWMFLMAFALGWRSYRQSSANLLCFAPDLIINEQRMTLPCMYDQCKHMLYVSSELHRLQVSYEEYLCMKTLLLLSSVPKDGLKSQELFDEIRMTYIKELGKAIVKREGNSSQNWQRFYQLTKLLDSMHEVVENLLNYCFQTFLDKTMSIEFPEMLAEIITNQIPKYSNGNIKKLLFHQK

O[C@@H](c1cc(C(F)(F)F)nc2c(C(F)(F)F)cccc12)[C@H]1CCCCN1
inactive: Potency [1] | Potency [2] | Potency [3] | Potency [4] | Potency [5] | Potency [6] | Potency [7] | Potency [8]

O=C1OC(=O)c2cccc3cccc1c23
inactive: Potency [1] | Potency [2] | Potency [3] | Potency [4] | Potency [5] | Potency [6] | Potency [7] | Potency [8] | Potency [9]

Clc1ccc(C(Cn2ccnc2)OCc2c(Cl)cccc2Cl)c(Cl)c1 (centres undefined)
inactive: fluorescence, % of fluorescein [1] 0.16% [at 18.6 µM] | fluorescence, % of fluorescent control [2] -0.0423% [at 18.6 µM] | activity change [3] -0.0265% [at 18.6 µM, active compounds read high] | fluorescence, % of fluorescent control [4] -0.276% [at 18.6 µM] | fluorescence, % of Rose Bengal [5] -0.46% [at 18.6 µM] | fluorescence, % of fluorescent control [6] 0% [at 18.6 µM] | fluorescence, % of fluorescein control [7] 0.0431% [at 18.6 µM] | fluorescence, % of fluorescent control [8] 0.116% [at 18.6 µM]

Cc1c(-c2ccc(O)cc2)n(Cc2ccc(OCCN3CCCCCC3)cc2)c2ccc(O)cc12
inactive: Potency [1] | Potency [2] | Potency [3] | Potency [4] | Potency [5] | Potency [6] | Potency [7] | Potency [8]

O=C(NO)c1ccccc1
inactive: Potency [1] | Potency [2] | Potency [3] | Potency [4] | Potency [5] | Potency [6] | Potency [7] | Potency [8] | Potency [9]

CC(C)=C1CC[C@@H](C)CC1=O
inactive: Potency [1] | Potency [2] | Potency [3] | Potency [4] | Potency [5] | Potency [6] | Potency [7] | Potency [8]

CCNc1nc(NC(C)CC)nc(OC)n1 (centres undefined)
inactive: Potency [1] | Potency [2] | Potency [3] | Potency [4] | Potency [5] | Potency [6] | Potency [7] | Potency [8] | Potency [9] | Potency [10]

O=C(Oc1ccccc1)c1cccc(C(=O)Oc2ccccc2)c1
inactive: Potency [1] | Potency [2] | Potency [3] | Potency [4] | Potency [5] | Potency [6] | Potency [7] | Potency [8] | Potency [9]

O=C1c2c(O)ccc([N+](=O)[O-])c2C(=O)c2c([N+](=O)[O-])ccc(O)c21
inactive: Potency [1] | Potency [2] | Potency [3] | Potency [4] | Potency [5] | Potency [6] | Potency [7] | Potency [8]

Oc1c(Br)cc(Br)c2cccnc12
inactive: Potency [1] | Potency [2] | Potency [3] | Potency [4] | Potency [5] | Potency [6] | Potency [7] | Potency [8]

Cc1ccc(N)cc1O
inactive: Potency [1] | Potency [2] | Potency [3] | Potency [4] | Potency [5] | Potency [6] | Potency [7] | Potency [8] | Potency [9]

CNC(=O)c1cc(Oc2ccc(NC(=O)Nc3ccc(Cl)c(C(F)(F)F)c3)cc2)ccn1
inactive: Potency [1] | Potency [2] | Potency [3] | Potency [4] | Potency [5] | Potency [6] | Potency [7] | Potency [8]

CC(C)(C)C1=CC(=O)C=C(C(C)(C)C)C1=O
inactive: Potency [1] | Potency [2] | Potency [3] | Potency [4] | Potency [5] | Potency [6] | Potency [7] | Potency [8] | Potency [9]

CC(C)(c1cc(Br)c(OCCO)c(Br)c1)c1cc(Br)c(OCCO)c(Br)c1
inactive: Potency [1] | Potency [2] | Potency [3] | Potency [4] | Potency [5] | Potency [6] | Potency [7] | Potency [8]

COC(=O)CC#N
inactive: Potency [1] | Potency [2] | Potency [3] | Potency [4] | Potency [5] | Potency [6] | Potency [7] | Potency [8]

Oc1ccc(-c2ccc(O)cc2)cc1
inactive: Potency [1] | Potency [2] | Potency [3] | Potency [4] | Potency [5] | Potency [6] | Potency [7] | Potency [8] | Potency [9]

Cc1c(C(=O)O)cccc1[N+](=O)[O-]
inactive: Potency [1] | Potency [2] | Potency [3] | Potency [4] | Potency [5] | Potency [6] | Potency [7] | Potency [8] | Potency [9]

CN(C)c1ccc(N=NS(=O)(=O)O)cc1
inactive: Potency [1] | Potency [2] | Potency [3] | Potency [4] | Potency [5] | Potency [6] | Potency [7] | Potency [8] | Potency [9]

CCN(CC)c1ccc(N)cc1
inactive: Potency [1] | Potency [2] | Potency [3] | Potency [4] | Potency [5] | Potency [6] | Potency [7] | Potency [8] | Potency [9]

NC1(c2ccc(-c3nc4ccn5c(=O)[nH]nc5c4cc3-c3ccccc3)cc2)CCC1
inactive: Potency [1] | Potency [2] | Potency [3] | Potency [4] | Potency [5] | Potency [6] | Potency [7] | Potency [8] | Potency [9]

O=C(O)CCCCCCC(=O)O
inactive: Potency [1] | Potency [2] | Potency [3] | Potency [4] | Potency [5] | Potency [6] | Potency [7] | Potency [8] | Potency [9]

CCCCCCCC/C=C\CCCCCCCC(=O)N(C)CC(=O)O
inactive: Potency [1] | Potency [2] | Potency [3] | Potency [4] | Potency [5] | Potency [6] | Potency [7] | Potency [8]

From PubChem BioAssay (Tox21)
